Data taken from PubChem BioAssay (Tox21).
Inconclusive results are not listed. A call without a number means that no potency is given here. The source holds several records for some structures; these can differ, active in one and inactive in another. The source made the active and inactive calls. Calls follow the shape of the dose curve; as a rule, active = well fitted cell-killing curve with a large enough effect in the repeat runs; inconclusive = weak or mixed curves, or effect the other way; inactive = flat fitted curve, though single readings scatter.

Assay: qHTS assay to identify small molecule antagonists of the androgen receptor (AR) signaling pathway using the MDA cell line in the presence of 0.5 nM R1881 - cell viability counter screen (AID 1259242); also: nearly all actives have a fitted effect of over 45% in size
Details: MDA-kb2 viability, CellTiter-Fluor protease fluorescence, 16 h; series mostly up to 92.4 µM
Excerpt: U.S. Tox21 Program National Center for Advancing Translational Sciences [NCATS] NIH Chemical Genomics Center [NCGC] U.S. Environmental Protection Agency [EPA] National Institutes of Environmental Health Sciences [NIEHS] National Toxicology Program [NTP] U.S. Food and Drug Administration [FDA] Tox21 Assay Overview: Androgen receptor (AR) is an important member of the nuclear receptor family. Its signaling plays a critical role in AR-dependent prostate cancer and other androgen related diseases. Considerable attention has been given in the past decades to develop methods to study and screen for the environmental chemicals that have the potential to interfere with metabolic homeostasis, reproduction, developmental and behavioral functions. Therefore AR binding assay for screening androgen antagonists can be used to identify potential endocrine disruptors. MDA-kb2 cells (from ATCC, deposited by Wilson et al.) were used to screen for AR inhibitors against Tox21 compound libraries. These cells are human breast carcinoma cells that were stably transfected with a luciferase reporter gene under control of the MMTV promoter that contains response elements for both androgen receptor (AR) and glucocorticoid receptor (GR). The current screening for identification of AR inhibitors against Tox21 libraries used lower concentration of (0.5 nM) R1881 as a stimulator. The cytotoxicity of the Tox21 compound libraries against MDA-kb2 cell line was tested by measuring live-cell protease activity using CellTiter-Fluor assay in the same wells.
Tox21 Assay Protocol Summary: MDA-kb2 cells (cells cultured without CO2) were dispensed at 3,000 cells/well in 4 uL of culture medium into white wall/solid-bottom 1536-well plates (Corning Life Sciences, Corning, NY) using a Multidrop Combi (ThermoFisher Scientific, Waltham, MA) dispenser. After the assay plates were incubated at a 37C and 0% CO2 for 5 hr, 23 nL of compounds dissolved in DMSO, positive controls or DMSO only was transferred to the assay plate by a Pintool station (Kalypsys, San Diego, CA). The transfer of compounds was followed by the addition of 1 uL of 0.5 nM (final concentration) agonist (R1881)/culture medium using a Flying Reagent Dispenser (FRD, Aurora Discovery, San Diego, CA). The plates were incubated at 37C and 0% CO2 for 16 hr. For cytotoxicity assay, 1 uL of CellTiter-Fluor reagent (Promega Corporation, Madison, WI) was added to each well using the FRD and after 30 min incubation at 37C and 0% CO2, The fluorescence intensity was measured using ViewLux plate reader (PerkinElmer, Shelton, CT).
Potency is read from the fitted curve at half-maximal effect.

Structure (SMILES)	Potency
OC[C@H]1O[C@@H]2O[C@H]3[C@H](O)[C@@H](O)[C@@H](O[C@H]4[C@H](O)[C@@H](O)[C@@H](O[C@H]5[C@H](O)[C@@H](O)[C@@H](O[C@H]6[C@H](O)[C@@H](O)[C@@H](O[C@H]7[C@H](O)[C@@H](O)[C@@H](O[C@H]8[C@H](O)[C@@H](O)[C@@H](O[C@H]1[C@H](O)[C@H]2O)O[C@@H]8CO)O[C@@H]7CO)O[C@@H]6CO)O[C@@H]5CO)O[C@@H]4CO)O[C@@H]3CO	inactive
Nc1ccc(S(=O)(=O)Nc2cnc3ccccc3n2)cc1	inactive
C[C@]12CCC(=O)C=C1CC[C@@H]1[C@@H]2C(=O)C[C@@]2(C)[C@H]1CC[C@]2(O)C(=O)CO	inactive
Nc1ccc(Nc2ccccc2)cc1	inactive
Cc1ccc2c(n1)Oc1ccc(C(C)C(=O)OCC(=O)N(C)C)cc1C2 (stereo not given)	inactive
OC(CCl)CCl	inactive
CN(C)c1nc(N(C)C)nc(N(C)C)n1	inactive
S=C(NC1CCCCC1)NC1CCCCC1	inactive
CC(C)OB(OC(C)C)OC(C)C	inactive
Nc1ccccc1N	inactive
NC=O	inactive
C#C[C@]1(O)CC[C@H]2[C@@H]3CCc4cc(OC)ccc4[C@H]3CC[C@@]21C	inactive
O=C1c2cccc(O)c2C(=O)c2c(O)cccc21	inactive
c1ccncc1	inactive
CCCCCCCCCCCO	inactive
CCC(C)c1ccccc1O (stereo not given)	inactive
Cc1cccc([N+](=O)[O-])c1C	inactive
c1ccc2c(c1)c1cccc3ccc4cccc2c4c31	inactive
COc1ccccc1/C=C/C=O	inactive
O=C(O)c1ccccc1Nc1cccc(C(F)(F)F)c1	inactive

Structure (SMILES)	Potency
O=C(COc1ccc(Cl)cc1)N1CCN(Cc2ccc3c(c2)OCO3)CC1	inactive
COc1ccc(C(=O)CC(=O)c2ccc(C(C)(C)C)cc2)cc1	inactive
O=C(c1ccccc1)c1ccccc1O	inactive
O=C(c1ccccc1)c1ccc(O)cc1O	inactive
Cc1cccc(C(=O)O)c1	inactive
C=C(C)C1CC=C(C)CC1 (stereo not given)	inactive
CC(=O)O[C@]1(C(C)=O)CC[C@H]2[C@@H]3C=C(Cl)C4=CC(=O)[C@@H]5C[C@@H]5[C@]4(C)[C@H]3CC[C@@]21C	inactive
Cc1ccc(C(=O)c2cc(O)c(O)c([N+](=O)[O-])c2)cc1	54.5 µM (active)
CCOC(=O)C(C#N)=C(c1ccccc1)c1ccccc1	inactive
CCC(C)(O)CCCC(C)C (stereo not given)	inactive
C[C@]12CC[C@H]3[C@@H](CCC4=CC(=O)CC[C@@]43C)[C@@H]1CC[C@@H]2C(=O)CO	inactive
CN(C)C(=N)N=C(N)N	inactive
c1cc(N(CC2CO2)CC2CO2)ccc1OCC1CO1 (stereo not given)	inactive
COc1c(Cl)c(Cl)c(Cl)c(Cl)c1Cl	inactive
CN1C(C(=O)Nc2ccccn2)=C(O)c2ccccc2S1(=O)=O	inactive
C/C=C/C(=O)O	inactive
COc1cc([C@@H]2c3cc4c(cc3[C@H](O)[C@H]3COC(=O)[C@H]23)OCO4)cc(OC)c1OC	inactive
COC(=O)C1=C(C)NC(C)=C(C(=O)OCCN(C)Cc2ccccc2)C1c1cccc([N+](=O)[O-])c1 (stereo not given)	60.8 µM (active) and inactive
COc1ccc(OC)c(C(O)CNC(=O)CN)c1 (stereo not given)	inactive
CC(C)CC(C)(O)C#CC(C)(O)CC(C)C (stereo not given)	inactive
